This is an account of results in PubChem BioAssay (Tox21).

The structures appear in SMILES notation. Inconclusive results are not listed. Activity calls are given as the source filed them. The call rests on the fitted dose curve; in most records, active means well fitted cell-killing curve with a large enough effect in the repeat runs; inconclusive means weak or mixed curves; inactive means no such curve, though single readings can be large or run the other way.

This assay can be described thus: qHTS assay to identify small molecule agonists of the peroxisome proliferator-activated receptor delta (PPARd) signaling pathway - cell viability counter screen (AID 743211). Further: nearly all actives have a fitted effect of over 55% in size. The following applies: PPARd-bla HEK293H viability, CellTiter-Glo luminescence, 17 h; series mostly up to 62.6 µM. The essentials: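 Multiplexed format: after the 2 h room-temperature LiveBLAzer B/G FRET step, CellTiter-Glo was added to the same wells. Luminescence after 30 min gave cell viability; compound exposure was 17 h at 37C.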
In general terms: In qHTS, concentration-response curves come from the screen itself.
For `O=C1c2ccccc2C(=O)N1CCl`, the compound was classed as inactive.
To `CC(=O)CCCCn1c(=O)c2c(ncn2C)n(C)c1=O` belongs “inactive”.
In the case of `CCCCOC(=O)c1ccccc1`, the result was inactive.
In the case of `Brc1ccc(-c2ccccc2)cc1`, the compound was called inactive.
To `CCOc1cc([N+](=O)[O-])c(OCC)cc1N1CCOCC1` belongs “inactive”.
The result for `O=C(CCNNC(=O)c1ccncc1)NCc1ccccc1` reads “inactive”; that for `COc1ccc(-c2cc(=O)c3c(O)cc(O[C@@H]4O[C@H](CO[C@@H]5O[C@@H](C)[C@H](O)[C@@H](O)[C@H]5O)[C@@H](O)[C@H](O)[C@H]4O)cc3o2)cc1O`, “inactive”.
As to `Cc1cccc2nccnc12`, the outcome was inactive.
The result for `O=C(OCC1(COC(=O)c2cccnc2)CCCC(COC(=O)c2cccnc2)(COC(=O)c2cccnc2)C1O)c1cccnc1` reads “inactive”.
Turning to `OC[C@H](Cc1cccc(O)c1)[C@H](CO)Cc1cccc(O)c1`, the result was inactive.
`C=C(C)C(=O)OCCN(CC)CC`: the outcome was inactive.
The result for `COCCc1ccc(OCC2CO2)cc1` (configuration not stated) reads “inactive”; that for `COC(=O)c1ccccc1C(=O)c1ccc(OCCN2CCCCC2)cc1`, “inactive”; that for `CC(C)=O`, “inactive”.
Turning to `O=C(O)c1cc(Br)c(O)c(Br)c1`, the result was inactive.
To `CCNC(=O)C1CC(C)CCC1C(C)C` (configuration not stated) belongs “inactive”.
With `O=C(O)c1cc(Cl)cc([N+](=O)[O-])c1Cl`, the outcome was inactive.
On to `CC1=C(C(=O)O)N2C(=O)[C@@H](NC(=O)[C@H](N)c3ccc(O)cc3)[C@H]2SC1`, for which the outcome was inactive.
The result for `C[C@H](CCC(=O)O)[C@H]1CC[C@H]2[C@@H]3C(=O)C[C@@H]4CC(=O)CC[C@]4(C)[C@H]3CC(=O)[C@]12C` reads “inactive”; that for `NC(CO)C(=O)NNCc1ccc(O)c(O)c1O` (configuration not stated), “inactive”.
The result for `COC(=O)[C@@H]1[C@H]2C[C@H]3c4[nH]c5ccccc5c4CCN3C[C@@H]2CC[C@@H]1O` reads “inactive”; that for `CCC(C)NC(N)=O` (configuration not stated), “inactive”.
To `COc1nccnc1NS(=O)(=O)c1ccc(N)cc1` belongs “inactive”.
With `O=C(NCCN1CCOCC1)c1ccc(Cl)cc1`, the compound was classed as inactive.
Turning to `Cc1ccccc1OCC(O)CO` (configuration not stated), the compound was classed as inactive.
To `N[C@@H](CCC(=O)N[C@@H](CS)C(=O)NCC(=O)O)C(=O)O` belongs “inactive”; to `CN(CCOc1ccc(NS(C)(=O)=O)cc1)CCc1ccc(NS(C)(=O)=O)cc1`, “inactive”; to `COc1ccc2nc(SCc3ncc(C)c(OC)c3C)[nH]c2c1`, “inactive”.
The result for `CCCCCOC(=O)CCC` reads “inactive”; that for `CC(=O)Nc1cccc(C)c1`, “inactive”.
To `CC(C)OC(=O)CCCCC(=O)OC(C)C` belongs “inactive”; to `COC(=O)CCc1ccc(OCC(O)CNC(C)C)cc1` (configuration not stated), “inactive”; to `O=C(CCN1CCN(CCO)CC1)N1c2ccccc2Sc2ccc(C(F)(F)F)cc21`, “inactive”.
As to `CCOCCOCCOCC`, the call was inactive.
Regarding `N[C@@H](CCC(=O)Nc1ccc([N+](=O)[O-])cc1)C(=O)O`, the outcome was inactive.
To `Cc1ccc2ccc(Cl)cc2n1` belongs “inactive”; to `NNc1nnc(NN)c2ccccc12`, “inactive”.
